Inconclusive results are not listed. Active and inactive are the calls of the source. Calls come from the whole dose curve; as a rule, active = well fitted inhibition curve with a large enough effect; inconclusive = small, poorly fitted or top-dose-only effect; inactive = flat fitted curve, though single readings scatter.
What was measured:
Experiment in all cases: qHTS profiling for inhibitors of Plasmodium falciparum proliferation (AID 504749); note: nearly all actives have a fitted effect of over 60% in size
Conditions in all cases: P. falciparum in erythrocytes, SYBR Green DNA, 72 h; series mostly up to 28.7 µM
[1] = system: C2A
Method in brief: (§1)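 P. falciparum-infected erythrocytes (0.3% parasitemia, 2.5% hematocrit final) were exposed to compounds for 72 h at 37 C in 5% CO2, then lysed with SYBR Green buffer overnight at room temperature; parasite DNA fluorescence was normalized to artemisinin and DMSO controls.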

[2] = system: CP192
Method in brief: as §1

[3] = system: CP194
Method in brief: as §1

[4] = system: CP201
Method in brief: as §1

[5] = system: CP203
Method in brief: as §1

[6] = system: CP211
Method in brief: as §1

[7] = system: CP215
Method in brief: as §1

[8] = system: CP237
Method in brief: as §1

[9] = system: CP238
Method in brief: as §1

[10] = system: CP247
Method in brief: as §1

[11] = system: CP252
Method in brief: as §1

[12] = system: AA1029
Method in brief: as §1

[13] = system: AS120
Method in brief: as §1

[14] = system: ATS189
Method in brief: as §1

[15] = system: ATS95
Method in brief: as §1

[16] = system: CP185
Method in brief: as §1

[17] = system: CP191
Method in brief: as §1

[18] = system: CP250
Method in brief: as §1

[19] = system: CP256
Method in brief: as §1

[20] = system: CP217
Method in brief: as §1

Measured: Potency
Potency is the fitted concentration of half-maximal effect.

CC[C@]1(O)CC[C@H]2[C@@H]3CCC4=CCCC[C@@H]4[C@H]3CC[C@@]21C
inactive: [2] | [3] | [4] | [5] | [6] | [7] | [8] | [9] | [10] | [11]
active: [1] 0.891 µM

C[C@]12Cc3nonc3C[C@@H]1CC[C@@H]1[C@@H]2CC[C@@]2(C)[C@H]1CC[C@]2(C)O
not listed: [3] | [20]
inactive: all other assays above

CC(Cc1ccccc1)NCc1ccccc1Cl (configuration not stated)
inactive: [1] | [17] | [2] | [4] | [6] | [7] | [18]

Nc1ccc(N)cc1
active: [10] 8.91 µM | [18] 12.6 µM
inactive: [2] | [8]

CC(C)(O)C(Cl)(Cl)Cl
active: [12] 12.6 µM | [13] 4.47 µM | [14] 3.16 µM | [15] 10 µM | [17] 3.16 µM | [5] 10.7 µM | [7] 8.49 µM | [8] 3.16 µM | [9] 10 µM | [10] 10 µM | [18] 12.6 µM | [19] 10 µM

COc1ccc(CN2CCNCC2)c(OC)c1OC
not listed: [3] | [4] | [5] | [6] | [7]
inactive: all other assays above
